Source: the supplement of paper PMC3334620
Over roughly 33,000 sequences, “E-score (-0.5 to 0.5)” has its median near -0.056; the highest 2% begin near 0.38. The sample as a whole holds a higher share of the highest values than the screen did.

target: Stb4 (UniProt P50104); test: PBM E-score (8-mer binding enrichment) (E-score (-0.5 to 0.5)); higher = stronger / more preferred TF binding; conditions: protein concentration: 200 nM; construct: GST-DNA-binding domain
In short: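 For each ungapped eight-base word taken together with its reverse complement, the Universal PBM Analysis Suite assigned an E-score. Binding data came from GST-tagged yeast transcription factors, applied at about 100-200 nM, on universal all-10-mer Agilent arrays made double-stranded by primer extension. Fluorescent anti-GST marked bound protein, and scans were normalised with masliner.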

Sequence of UniProt P50104 (P50104 whole entry, the tested form may be a part): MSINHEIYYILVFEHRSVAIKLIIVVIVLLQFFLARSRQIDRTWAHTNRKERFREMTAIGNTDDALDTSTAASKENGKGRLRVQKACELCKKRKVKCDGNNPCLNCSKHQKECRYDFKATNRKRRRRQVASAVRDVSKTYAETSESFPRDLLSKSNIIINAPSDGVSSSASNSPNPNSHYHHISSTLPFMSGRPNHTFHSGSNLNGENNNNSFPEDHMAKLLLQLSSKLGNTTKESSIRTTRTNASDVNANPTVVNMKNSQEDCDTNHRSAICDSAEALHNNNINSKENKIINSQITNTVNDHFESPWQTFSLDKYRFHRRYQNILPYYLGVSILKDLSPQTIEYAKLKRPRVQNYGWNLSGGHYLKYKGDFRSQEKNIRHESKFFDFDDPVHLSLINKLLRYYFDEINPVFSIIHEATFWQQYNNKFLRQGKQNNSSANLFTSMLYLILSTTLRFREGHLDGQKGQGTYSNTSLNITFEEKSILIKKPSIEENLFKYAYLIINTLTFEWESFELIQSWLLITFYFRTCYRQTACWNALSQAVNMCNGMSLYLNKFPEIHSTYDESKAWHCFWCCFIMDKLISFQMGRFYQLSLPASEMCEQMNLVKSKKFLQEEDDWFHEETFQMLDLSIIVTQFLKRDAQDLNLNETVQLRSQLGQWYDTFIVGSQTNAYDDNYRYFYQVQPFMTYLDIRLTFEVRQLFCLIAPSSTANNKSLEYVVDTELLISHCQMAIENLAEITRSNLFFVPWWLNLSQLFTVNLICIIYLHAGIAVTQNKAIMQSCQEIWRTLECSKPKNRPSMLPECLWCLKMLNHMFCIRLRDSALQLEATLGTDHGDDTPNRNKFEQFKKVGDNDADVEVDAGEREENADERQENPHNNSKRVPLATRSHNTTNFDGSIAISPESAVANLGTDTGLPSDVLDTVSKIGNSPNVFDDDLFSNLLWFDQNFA

| Sequence | PBM E-score |
| --- | --- |
| CGATCGGA | 0.322 |
| TGCCGACA | 0.359 |
| GAGCCGGA | 0.348 |
| ATTGAGAA | -0.0694 |
| CCTCCGAA | 0.352 |
| ATGTTCCC | 0.153 |
| AACTTCGC | -0.041 |
| CCTATTCA | -0.0251 |
| GCCTCGGA | 0.444 |
| CCTTCTAA | -0.338 |
| CCAGGTCG | -0.247 |
| ATCGGCGA | 0.226 |
| CTTCGGGC | 0.291 |
| GGATCCTA | 0.122 |
| GCGAAAAC | -0.154 |
| TCATCGGA | 0.403 |
| CGGGTATA | 0.418 |
| GCGGGAGA | 0.227 |
| AGTTTTCG | 0.152 |
| CCGGAAAC | 0.394 |
| CGGATGTC | 0.426 |
| AGGGCTCA | -0.326 |
| CCGAGATC | 0.435 |
| CACTCGTA | -0.292 |

| Sequence | PBM E-score |
| --- | --- |
| GTATAGGA | -0.287 |
| GCCGAACA | 0.393 |
| TGGATCAA | -0.243 |
| CTTCGGGA | 0.439 |
| CTACCCGC | 0.273 |
| ACCGAATA | 0.215 |
| CATTTCCC | 0.18 |
| CAATGTCC | 0.00172 |
| ATCGGAAT | 0.434 |
| ATCTGCAT | -0.071 |
| ATACGAGC | -0.141 |
| ACTATCCG | 0.45 |
| CCTACAAG | -0.104 |
| CGTTCCGA | 0.451 |
| ATGACGAC | 0.0312 |
| CGTTACTC | -0.0977 |
| ACGTCGGG | 0.349 |
| ATGCCGAA | 0.433 |
| ATTGACGA | -0.138 |
| ACCGGAGA | 0.187 |
| CGGAAACC | 0.347 |
| AGAGTGCG | -0.164 |
| CCGGATCC | 0.395 |
| GGGATAAC | 0.0907 |

| Sequence | PBM E-score |
| --- | --- |
| ACCGAGCG | 0.38 |
| ATTCTTTC | -0.0171 |
| CCAGTCCG | 0.17 |
| AGCGGATC | 0.255 |
| AAGGCCTT | -0.207 |
| ACTCGGAG | 0.362 |
| GCTCGGTA | 0.416 |
| GTCATTTA | -0.171 |
| ACCGCGTG | 0.053 |
| CCTGGTCC | -0.116 |
| AACGAGAT | 0.0091 |
| AATCCCGC | 0.225 |
| AGCAGCTG | -0.307 |
| CTGAAGTC | 0.0307 |
| GATCACCA | -0.056 |
| GCTCGGCC | 0.289 |
| ATATCGGC | 0.316 |
| ATCCGGAG | 0.385 |
| CCAAGTAC | -0.196 |
| ACATCGAC | -0.0835 |
| CAGCTAGC | -0.0222 |
| ACCCCGAA | 0.369 |
| ACGTTCCG | 0.398 |
| CGGATAAG | 0.41 |

| Sequence | PBM E-score |
| --- | --- |
| GAGAAGAA | 0.0753 |
| GCCGGAGA | 0.192 |
| ATTTATGG | -0.152 |
| AGCGGAAC | 0.316 |
| CACAGATG | -0.0862 |
| CGACTTGA | -0.0925 |
| CTAAAATC | -0.12 |
| CGGACCGA | 0.419 |
| CCTCGCTA | -0.29 |
| CTCCCCGA | 0.282 |
| TACCAAAA | -0.12 |
| CTTCTTGC | -0.0322 |
| GCTCGGAC | 0.391 |
| CATACCGA | 0.287 |
| CTCCGTGC | 0.217 |
| AGGGATGG | -0.174 |
| AATTCAAC | 0.015 |
| CTTCCGGC | 0.392 |
| CAAAATCA | -0.00631 |
| ACCGAGGT | 0.392 |
| GTGAGTTA | -0.211 |
| ACATCCGT | 0.348 |
| TCCCGAGA | 0.453 |
| GAATACCC | 0.341 |

| Sequence | PBM E-score |
| --- | --- |
| ATTGCCGC | 0.121 |
| AATACAGT | -0.194 |
| CTCCGAAC | 0.427 |
| AACTTCCT | -0.0245 |
| AGGCCCGA | 0.233 |
| CCGTGAAA | 0.145 |
| ACGAGACC | -0.0429 |
| ACCGGAGG | 0.228 |
| AGACTGGC | -0.17 |
| ATTCATCC | 0.202 |
| CTCGGGTA | 0.478 |
| ACGAAAAG | -0.23 |
| CAACCATA | -0.251 |
| AGTTAGAG | -0.174 |
| ATAGCGGG | 0.0172 |
| GCGAAAGA | -0.166 |
| ATCTTCGA | -0.171 |
| TACCCCGA | 0.342 |
| AGGAGTCG | -0.142 |
| ACTTCGGC | 0.392 |
| CGAGCCAA | 0.00699 |
| ACTGATAC | 0.0597 |
| CCCCGCTC | -0.0289 |
| CAGCTTTA | -0.0389 |
